The values below come from PubChem BioAssay (Tox21).

A short description of experiment [1]: qHTS assay for small molecule agonists of the p53 signaling pathway (AID 651631; calls by dose curve; further: nearly all actives have a fitted effect of over 15% in size). A digest of the protocol: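 Readout was fluorescence from the LiveBLAzer FRET substrate, applied for 2 h at room temperature after 16 h compound exposure at 37 °C. Cells were the p53RE-bla HCT-116 line, with beta-lactamase driven by p53 response elements.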
A short description of experiment [2]: qHTS assay for small molecules that induce genotoxicity in human embryonic kidney cells expressing luciferase-tagged ATAD5 (AID 651632). Further: nearly all actives have a fitted effect of over 15% in size. The method in brief: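 HEK293T cells carrying a luciferase reporter tagged to ATAD5 were exposed to compound or DMSO vehicle for 16 hr at 37C, 5% CO2. Amplite was added, and after 30 min at room temperature luciferase activity was read as a marker of ATAD5 induction.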

Experiment [3] can be described thus: qHTS assay for small molecule agonists of the p53 signaling pathway - cell viability (AID 651633; calls by dose curve; further: series mostly up to about 83 µM; nearly all actives have a fitted effect of over 30% in size). A digest of the protocol:
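p53RE-bla cells, seeded at 4,000 per well and rested 5 h at 37 C/5% CO2, received compounds in DMSO for 16 h at 37 C. CellTiter-Glo was then added, and luminescence was read after 30 min at room temperature to gauge cytotoxicity.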

Experiment [4] is described as follows: qHTS assay for small molecules that induce genotoxicity in human embryonic kidney cells expressing luciferase-tagged ATAD5 - cell viability (AID 651634; calls by dose curve; further: nearly all actives have a fitted effect of over 25% in size). The method in brief:
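HEK293T cells expressing luciferase-tagged ATAD5 were exposed to compound or DMSO for 15.5 hr at 37C, 5% CO2. Viability was then read as live-cell protease activity by CellTiter-Fluor fluorescence after 30 min at 37C.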

A short description of experiment [5]: qHTS assay for small molecule disruptors of the mitochondrial membrane potential - cell viability (AID 720634; calls by dose curve;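 further: human HepG2 liver cancer cells; series mostly up to about 83 µM; nearly all actives have a fitted effect of over 20% in size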). The method in brief: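 HepG2 cells seeded overnight at 37 C, then exposed to compound or DMSO for 1 hr at 37 C, 5% CO2. m-MPI dye added, then CellTiter-Glo for 30 min at room temperature; viability read as ATP luminescence.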
Experiment [6] can be described thus: qHTS assay to test for compound auto fluorescence at 590 nm (red) in HepG2 cells (AID 720674). A digest of the protocol: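 Rose Bengal sodium served as the red fluorophore standard. HepG2 monolayers (overnight attachment, MEM with 10% FBS) were exposed to test compounds for 1 hr at 37 C and read at Ex 540/Em 590 nm.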
A short description of experiment [7]: qHTS assay to test for compound auto fluorescence at 535 nm (green) in HepG2 cells (AID 720675).
Experiment [8] in a line: qHTS assay to test for compound auto fluorescence at 460 nm (blue) in HEK293 cells (AID 720678). A digest of the protocol: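 Blue-channel (Ex/Em 405/460 nm) intensity measured in HEK293 cultures after overnight compound exposure at 37C; signal expressed relative to triamterene. Cells plated 2,000 per well in 10% dialyzed FBS medium and allowed 4-5 hr to attach.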
Experiment [9] can be described thus: qHTS assay to test for compound auto fluorescence at 590 nm (red) in HEK293 cells (AID 720679). The method in brief:
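Red-channel autofluorescence (Ex/Em 540/590 nm; Rose Bengal sodium reference) was measured after overnight 37C, 5% CO2 exposure of attached HEK293 cells, 2,000 per well in medium with 10% dialyzed FBS.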

Experiment [10] is described as follows: qHTS assay to test for compound auto fluorescence at 535 nm (green) in HEK293 cells (AID 720680).
A short description of experiment [11]: qHTS assay to test for compound auto fluorescence at 460 nm (blue) in HEK293 cell free culture (AID 720681). A digest of the protocol: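 Test compounds were pinned into cell-free culture medium (DMEM with 10% FBS) and fluorescence was read directly at Ex/Em 405/460 nm. Signals were expressed as fluorescence equivalents of triamterene, with DMSO vehicle as control.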

A short description of experiment [12]: qHTS assay to test for compound auto fluorescence at 535 nm (green) in HEK293 cell free culture (AID 720682). A digest of the protocol: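 Compounds were pin-transferred into cell-free DMEM with 10% FBS, and green fluorescence was read at excitation 485 nm and emission 535 nm. Intensities were expressed as fluorescein-equivalent values.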
The nature of experiment [13]: qHTS assay to test for compound auto fluorescence at 590 nm (red) in HEK293 cell free culture (AID 720683). The method in brief:
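Tox21 10K library compounds were pinned into cell-free DMEM with 10% FBS and fluorescence was read at excitation 540 nm. Activity is expressed as Rose Bengal sodium equivalency.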

Experiment [14] in a line: qHTS assay to test for compound auto fluorescence at 590 nm (red) in HepG2 cell free culture (AID 720684). The method in brief: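 Measured in medium alone (MEM containing 10% FBS) following pintool addition of compound; emission at 590 nm with 540 nm excitation, referenced to Rose Bengal sodium.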
Experiment [15] in a line: qHTS assay to test for compound auto fluorescence at 460 nm (blue) in HepG2 cell free culture (AID 720685). The method in brief: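 Compound (23 nL) or DMSO pinned into cell-free MEM with 10% FBS; blue fluorescence read at 405/460 nm excitation/emission, expressed as auto-fluorescence equivalency to triamterene.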
The nature of experiment [16]: qHTS assay to test for compound auto fluorescence at 535 nm (green) in HepG2 cell free culture (AID 720686).
Experiment [17] can be described thus: qHTS assay to test for compound auto fluorescence at 460 nm (blue) in HepG2 cells (AID 720687). The method in brief:
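Cells (2,000/well in MEM with 10% FBS) attached overnight at 37 C, then were exposed to compound or DMSO for 1 hr at 37 C, 5% CO2. Fluorescence read at Ex/Em 405/460 nm, expressed as triamterene-equivalent signal.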

Experiment [18] addresses Glucocorticoid receptor (Homo sapiens) (UniProt P04150). As to the kind of experiment: qHTS assay to identify small molecule agonists of the glucocorticoid receptor (GR) signaling pathway (AID 720691; active means well fitted activation curve with a large enough effect in the signal ratio in the repeat runs, not every such curve was filed as active; the % refers to the signal ratio). The method in brief:
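GR-bla HeLa cells (beta-lactamase reporter under glucocorticoid response element) were plated 4 h at 37 C/5% CO2, given compounds in DMSO, and incubated 18 h at 37 C. LiveBLAzer B/G FRET substrate was added for 2 h at room temperature, then fluorescence intensity read.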

For experiment [19] the target is unchanged. Description: qHTS assay to identify small molecule antagonists of the glucocorticoid receptor (GR) signaling pathway (AID 720692; active means well fitted inhibition curve with a large enough effect in the signal ratio in the repeat runs, not every such curve was filed as active; the % refers to the signal ratio; further: potency means the concentration at half of the fitted maximal effect). The method in brief: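 GR-bla HeLa cells (beta-lactamase reporter under glucocorticoid response element) were pre-plated 4 h at 37 C, treated with compounds plus 5 nM dexamethasone (final) for 18 h, then read by LiveBLAzer B/G FRET fluorescence after 2 h.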

Records with an inconclusive call do not appear. Calls of active or inactive are those of the source. Unless noted, the call rests on the fitted dose curve; in most records, active means well fitted curve in the direction sought with a large enough effect in the repeat runs; inconclusive means weak or mixed curves; inactive means no such curve, though single readings can be large; an effect the other way counts as inactive or inconclusive.

Sequence of Glucocorticoid receptor (Homo sapiens) (P04150 whole entry, looked up): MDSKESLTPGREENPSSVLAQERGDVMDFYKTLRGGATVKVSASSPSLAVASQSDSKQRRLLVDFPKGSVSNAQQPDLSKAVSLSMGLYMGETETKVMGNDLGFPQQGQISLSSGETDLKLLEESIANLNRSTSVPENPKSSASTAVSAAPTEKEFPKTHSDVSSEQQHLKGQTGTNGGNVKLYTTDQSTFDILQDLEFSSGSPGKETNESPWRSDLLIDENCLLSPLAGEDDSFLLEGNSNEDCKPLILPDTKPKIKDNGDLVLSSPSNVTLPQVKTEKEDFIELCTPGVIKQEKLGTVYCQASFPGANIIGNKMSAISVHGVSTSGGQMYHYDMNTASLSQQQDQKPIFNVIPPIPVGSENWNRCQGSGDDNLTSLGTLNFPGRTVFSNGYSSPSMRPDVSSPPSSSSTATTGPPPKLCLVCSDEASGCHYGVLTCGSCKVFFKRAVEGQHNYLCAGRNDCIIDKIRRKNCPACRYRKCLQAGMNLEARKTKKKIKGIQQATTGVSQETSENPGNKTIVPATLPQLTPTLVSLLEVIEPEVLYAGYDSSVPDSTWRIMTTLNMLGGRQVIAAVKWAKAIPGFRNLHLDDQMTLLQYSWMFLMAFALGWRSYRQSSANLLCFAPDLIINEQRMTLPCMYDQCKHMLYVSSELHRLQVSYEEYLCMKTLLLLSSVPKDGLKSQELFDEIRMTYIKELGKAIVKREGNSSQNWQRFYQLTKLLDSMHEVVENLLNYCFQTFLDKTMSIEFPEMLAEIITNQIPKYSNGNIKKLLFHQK

Take `ClC=C(Cl)Cl`: the Potency result in [1], in experiment [2], in experiment [3], in experiment [4] and in [5] was “inactive” in each case. The result in experiment [6], in experiment [7], in [8], in experiment [9], in experiment [10] and in [11] was inactive. The compound was called inactive in [12], in [13], in [14], in experiment [15], in [16] and in [17].

Regarding `Nc1nc(N)nc(N)n1`, the Potency entry in [1], in experiment [2], in experiment [3], in experiment [4], in experiment [5] and in experiment [19] was “inactive” throughout. The call in experiment [6], in experiment [7], in [8], in experiment [9], in experiment [10] and in experiment [11] was inactive. Moreover, the compound was classed as inactive in experiment [12], in experiment [13], in experiment [14], in experiment [15], in experiment [16] and in experiment [17]. Moreover, in experiment [18], the compound was classed as inactive.

Consider `Nc1ccc(N=Nc2ccc(-c3ccc(N=Nc4c(S(=O)(=O)O)cc5cc(S(=O)(=O)O)c(N=Nc6ccccc6)c(O)c5c4N)cc3)cc2)c(N)c1`, for which the Potency entry in [1], in experiment [2], in experiment [3], in experiment [4] and in experiment [5] was “inactive” in each case. Moreover, the call in experiment [6], in experiment [7], in [8], in experiment [9], in experiment [10] and in [11] was inactive. The result in experiment [12], in [13], in experiment [14], in [15], in [16] and in [17] was inactive. Besides, the call in experiment [18] was inactive.

For the compound `CC(C)(Cl)[N+](=O)[O-]`, the Potency result in [1], in experiment [2], in [3], in experiment [4], in experiment [5] and in experiment [19] was “inactive” throughout. The result in experiment [6], in experiment [7], in experiment [8], in [9], in [10] and in experiment [11] was inactive. The compound was called inactive in experiment [12], in experiment [13], in experiment [14], in experiment [15], in experiment [16] and in experiment [17].

`COc1c(C(C)(C)C)cc([N+](=O)[O-])c(C)c1[N+](=O)[O-]`: the Potency result in [1], in [2], in experiment [3], in experiment [4], in experiment [5] and in experiment [19] was “inactive” each time. Besides, the outcome in experiment [6], in experiment [7], in experiment [8], in experiment [9], in experiment [10] and in [11] was inactive. For the same compound, the compound was classed as inactive in experiment [12], in experiment [13], in experiment [14], in experiment [15], in experiment [16] and in experiment [17]. Moreover, the result in experiment [18] was inactive.

In the case of `CC/C(=N\OC/C=C/Cl)C1=C(O)CC(C2CCOCC2)CC1=O` (configuration not stated), the Potency entry in experiment [1], in experiment [2], in experiment [3], in [4], in experiment [5] and in experiment [19] was “inactive” throughout. The call in experiment [6], in experiment [7], in experiment [8], in experiment [9], in [10] and in [11] was inactive. Moreover, the call in experiment [12], in [13], in experiment [14], in experiment [15], in [16] and in experiment [17] was inactive. In experiment [18], the result was inactive.

Turning to `CCOP(=O)(OCC)O/C(=C/Cl)c1ccc(Cl)cc1Cl`, the Potency result in experiment [1], in [2], in experiment [3], in experiment [4] and in [5] was “inactive” each time. The call in experiment [6], in experiment [7], in experiment [8], in experiment [9], in experiment [10] and in [11] was inactive. Further, the compound was called inactive in experiment [12], in experiment [13], in experiment [14], in experiment [15], in experiment [16] and in experiment [17]. Moreover, the result in [18] was inactive. For the same compound, in experiment [19], the Potency is 49 µM (active).

On to `COC(=O)C(Cl)C(=O)OC`, for which the Potency entry in [1], in experiment [2], in experiment [3], in experiment [4], in experiment [5] and in experiment [19] was “inactive” throughout. The compound was called inactive in experiment [6], in experiment [7], in experiment [8], in experiment [9], in experiment [10] and in [11]. The result in experiment [12], in [13], in experiment [14], in experiment [15], in experiment [16] and in experiment [17] was inactive.
